Bioassay records deposited in PubChem BioAssay by The Scripps Research Institute Molecular Screening Center.
Most compounds without a hit are left out; they make up all but 3.4% or so of the library.
MITF inh: human MITF inhibition, primary screen; O75030; AlphaScreen MITF homodimerization, bead proximity signal; inhibition, % at 2.6 µM; hit rate 0.91% among 650,000; AID 1259374; in the data active = inhibition above about 50%;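 also: 0% = vehicle wells with protein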
Target sequence (O75030 whole entry, looked up): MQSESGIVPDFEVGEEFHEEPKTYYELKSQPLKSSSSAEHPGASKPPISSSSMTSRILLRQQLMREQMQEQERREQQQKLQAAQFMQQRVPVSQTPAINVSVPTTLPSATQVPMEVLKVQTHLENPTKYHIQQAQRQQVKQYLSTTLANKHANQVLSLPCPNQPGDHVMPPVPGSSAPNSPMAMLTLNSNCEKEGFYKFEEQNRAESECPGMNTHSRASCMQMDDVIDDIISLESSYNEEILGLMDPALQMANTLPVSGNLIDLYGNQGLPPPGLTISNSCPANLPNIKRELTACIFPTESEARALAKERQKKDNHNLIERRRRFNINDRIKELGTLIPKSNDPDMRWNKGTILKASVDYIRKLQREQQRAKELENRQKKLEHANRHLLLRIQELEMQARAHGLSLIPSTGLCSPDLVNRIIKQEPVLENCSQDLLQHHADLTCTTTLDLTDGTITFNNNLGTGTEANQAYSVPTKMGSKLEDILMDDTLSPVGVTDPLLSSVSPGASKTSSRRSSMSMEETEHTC
GPR151 ag: activators of human GPR151 | activation, % at 11.2 µM | hit rate 1% among 650,000 | Q8TDV0 | PathHunter beta-arrestin GPR151 cells, luminescence; in the data active = activation above about 4.9%;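 also: 0% = median of compound wells and 100% = cells with positive control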
TEAD-YAP block: TEAD-YAP interaction inhibition; HEK-TIYL cells, TEAD-Gal4/YAP UAS-luciferase luminescence; inhibition, % at 9.12 µM; hit rate 1.4% among 640,000; AID 1259422; in the data active = inhibition above about 32%;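 also: 0% = median of test compound wells and 100% = reference inhibitor wells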
FBW7 act: human FBW7 E3 ligase activation, primary screen; AlphaScreen FBW7–phospho-cyclin E peptide binding, activator screen; normalized activity (activation), % at 26.1 µM; hit rate 0.13% among 650,000; in the data active = normalized activity above about 1.9%;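 also: purified mutant Fbw7 with reduced substrate affinity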
GPR151 conf act: confirmation of human GPR151 activators; GPR151 PathHunter beta-arrestin cells, luminescence, 90 min; % of EA-reagent control over plate median; 6,700 tested, under 10 active; shares compounds with GPR151 ag; AID 1508609; activation, % at 11.2 µM;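 active = mean percent activation across replicates above the confirmation screen cutoff of 4.91%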
GPR119 counter: activates human GPR119 in a GPR151 counter-screen; shares compounds with GPR151 ag; activation, % at 11.2 µM; hit rate 0.3% among 6,700; GPR119 PathHunter beta-arrestin cells, luminescence, 90 min; 0 = compound-well median, 100 = enzyme-acceptor control;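 active = mean percent activation in the counterscreen above 29.09%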;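 also: counterscreen on off-target GPR119 to flag nonselective hits from the GPR151 activator screen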
Numbers without * were called inactive; / = no result shown; ! = repeats disagree.

SMILES | MITF inh | GPR151 ag | TEAD-YAP block | FBW7 act | GPR151 conf act | GPR119 counter
NC1=NC(=O)/C(=C/c2cn[nH]c2-c2ccccc2)S1 | 0 | 0 | -1 | 0 | / | /
Clc1cccc(CN2CCN(CC3CC=CCC3)CC2)c1 (stereo unspecified) | 32 | 1 | -7 | 0 | / | /
CCOC(=O)Cn1c(=NC(=O)c2cc(=O)c3ccccc3o2)sc2cc(OC)ccc21 | 8 | 1 | -7 | 0 | / | /
CCC(=O)Nc1nnc(-c2ccc3c(c2)CCCC3)o1 | 3 | -3 | -42 | 0 | / | /
COCCn1c2c(c(=O)[nH]c1=O)C(c1ccc(Cl)cc1)C1=C(N2)c2ccccc2C1=O (stereo unspecified) | 14 | 0 | -3 | 0 | / | /
Cc1ccc2ncc(C(=O)Nc3cc(C)on3)c(=O)n2c1 | 9 | 8.2* | -20 | 0 | 0 | -3
C=CCOc1c(Cl)cc(/C=c2\sc3n(c2=O)C(c2ccc(OCC)cc2)C(C(=O)OCC)=C(C)N=3)cc1Cl (stereo unspecified) | 7 | 0 | -1 | 0 | / | /
O=C(NC1CCCCC1)[C@H]1C=CCN1C(=O)C1CC1 | -26 | 7.4* | 1 | 0 | 0 | 1
Cc1cccc(C)c1NC(=O)CCC(=O)O | 5 | 20* | 2 | 0 | 0 | -10
C=CCc1ccccc1OCC(O)Cn1c(CO)nc2ccccc21 (stereo unspecified) | 11 | 0 | 11 | 0 | / | /
CCc1ccc(NC(=O)CSc2nc3ccccc3c(=O)n2CCc2ccccc2)cc1 | -6 | 5.8* | -2 | 0 | -1 | -12
Oc1c(C(Nc2ncccn2)c2ccc(F)cc2)ccc2cccnc12 (stereo unspecified) | 15 | 2 | 1 | 0 | / | /
CC(C)CC(=O)N1CCC(n2nnc3ccccc3c2=O)CC1 | 27 | 6.0* | 0 | 1 | 1 | 5
CCCN1C(=O)C[n+]2ccccc2C1C(=O)Nc1ccccc1C (stereo unspecified) | 2 | 12* | 2 | 1 | 1 | 2
CCCn1c(C2CC2)nc2ccccc21 | -1 | 9.9* | -2 | 0 | 0 | 2
O=C1N[C@H](CO)C(=O)N2C[C@@H](NCc3nc(-c4ccc(F)cc4)cs3)C[C@@H]12 | -1 | 7.7* | 11 | 0 | 0 | 10
COc1cccc(CCNC(=O)C2CC23CCN(Cc2ccoc2)CC3)c1 (stereo unspecified) | 20 | 2 | -2 | 0 | / | /
COC(=O)c1ccc(NC(=O)C2CC2)cc1 | 5 | 6.3* | -1 | 0 | 0 | -6
Oc1ccc(C(c2ccc(O)cc2)c2ccc(F)cc2)cc1 | 6 | 7.7* | 7 | 0 | -1 | 20
C/C(=N/N1CCN(c2ccc(Cl)cc2)CC1)c1ccccc1 | -5 | 0 | 6 | 0 | / | /
CN(C)CCCNc1ccc(S(N)(=O)=O)cc1[N+](=O)[O-] | 8 | 5.7* | 2 | 1 | 0 | 3
Cc1cnc(NC(=O)Cc2ccsc2)s1 | 4 | 6.3* | -1 | 0 | 0 | -1
CC(=O)c1cccc(-c2nc(NCc3ccccc3)c3ncn(-c4ccsc4)c3n2)c1 | 7 | 4 | 14 | 0 | / | /
COC(=O)CN1C(=O)S/C(=C/c2ccco2)C1=O | 20 | 7.0* | 2 | 0 | 2 | -13
COc1ccc(-c2nc(Nc3ccccc3)c3ncn(-c4ccsc4)c3n2)cn1 | 16 | -2 | 0 | 0 | / | /
SMILES | MITF inh | GPR151 ag | TEAD-YAP block | FBW7 act | GPR151 conf act | GPR119 counter
COc1ccc(CN2CCN(c3ccccn3)CC2)cc1O | 49 | -1 | 4 | 0 | / | /
Cn1ccnc1CN1CCC(Oc2ccc(C(=O)NCc3ccncc3)cc2)CC1 | -8 | 5.2* | 6 | 0 | 0 | 1
COc1cccc(CN2CCN(Cc3cccc(OCCO)c3)CC2CCO)c1 (stereo unspecified) | -3 | 5.2* | 9 | 0 | 0 | 0
Cc1nc2nc[nH]n2c(=O)c1NS(=O)(=O)c1ccc(F)cc1 | 43 | 0 | 2 | 0 | / | /
O=C(Cc1cn(-c2ccc(Nc3cnccn3)nn2)c2ccccc12)NCCOc1ccccc1 | 7 | 6.2* | 10 | 0 | -1 | -6
Cc1cc(Nc2ccc(N3CCOCC3)cc2)nc(Nc2ncccn2)n1 | 7 | 0 | 7 | 0 | / | /
CCc1nnc(-c2cc3ccccc3n2CC(=O)Nc2cccc(Cl)c2)o1 | -9 | 5.3* | 9 | 0 | 0 | -9
CC1CCCN(c2c(-c3ccc(Cl)cc3)c(=O)c2=O)C1 (stereo unspecified) | -3 | 5.9* | 10 | 0 | 1 | -5
COc1cccc(-c2ccc(NC(=O)C3CCCN(C(=O)c4cscn4)C3)cc2)c1 (stereo unspecified) | -5 | 0 | -48 | 0 | / | /
CC1=C(C(=O)OCCOc2ccccc2)C(c2ccc(C)o2)C2=C(CC(c3cccs3)CC2=O)N1 (stereo unspecified) | -11 | 1 | -6 | 0 | / | /
Cc1cccc2sc(NC(=O)CSc3ccccn3)nc12 | -3 | 4 | -11 | 0 | / | /
CCC(=O)N1CCc2cc(S(=O)(=O)CCC(=O)NC3CCCCCC3)ccc21 | 5 | 5.0* | -7 | 0 | 0 | 1
CC(=O)c1ccc(OC(C)C)c(CSC(=N)N)c1 | 13 | 6.5* | 6 | 1 | 0 | 2
O=C(c1ccco1)N1C2CCC1CC(c1ccc(F)cc1)C2 (stereo unspecified) | -6 | 8.6* | -6 | 0 | 0 | 2
O=C(NCc1ccco1)C(=O)Nc1ccccc1F | 6 | -2 | -40 | 0 | / | /
O=C(CN1C(=O)NC(Cc2ccccc2)(Cc2ccccc2)C1=O)NC1CCCC1 | 15 | 2 | -2 | 0 | / | /
CSC1=NC(c2cccc([N+](=O)[O-])c2)C(C(=O)OC(C)C)=C(C)N1 (stereo unspecified) | 4 | 5.1* | 1 | 0 | 0 | 7
CSc1cccc(CN2CCN(Cc3ccccc3F)C(CCO)C2)c1 (stereo unspecified) | 13 | 13* | -1 | 0 | 1 | -3
Cc1nnc(SCC(=O)Nc2ccc(C)c([N+](=O)[O-])c2)s1 | 18 | 7.3* | 9 | 0 | -1 | -6
Cc1nnc2c(NCc3ccncc3)nc3ccccc3n12 | 0 | 0 | 3 | 0 | / | /
C=CCOC(=O)COc1ccc2c(CCC)cc(=O)oc2c1 | 12 | 5.8* | 7 | 0 | -1 | -8
COc1cc(CN2CCN(c3ccc([N+](=O)[O-])cc3)CC2)cc([N+](=O)[O-])c1O | 33 | 1 | 0 | 0 | / | /
CCOCCOC(=O)C1=C(C)NC2=C(C(=O)CC(C)(C)C2)C1c1ccc(OC)c(OC)c1OC (stereo unspecified) | 3 | 3 | -10 | 0 | / | /
O=C(Nc1ccc(-c2cn[nH]c2)cc1)[C@@H]1Cc2ccccc2CN1 | 13 | 0 | -5 | 0 | / | /
O=[N+]([O-])c1ccc(CN2CCC(N3CCN(c4ccccc4F)CC3)CC2)cc1 | -2 | -1 | 16 | 0 | / | /
